Measured values reported in PubChem BioAssay (NCI).
The panel holds about 79,000 compounds, 15% with a hit somewhere; the sample as a whole holds those more often. A number with no mark means an inactive call. The source made the active and inactive calls. No stated cut-off is given here; in the data, active means growth inhibition above about 70%; inactive means the rest.

Tests used:
[1] = NCI Yeast Anticancer Drug Screen. Data for the rad50 strain (AID 155);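 further: 0% = growth of vehicle-only cultures of the same strain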; conditions: S. cerevisiae rad50 strain growth inhibition, hits give high values
In short: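 Cells are treated with compound, grown, and their growth is then scored against vehicle-only cultures of the same repair-deficient yeast strain.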

[2] = NCI Yeast Anticancer Drug Screen. Data for the mec2-1 strain (AID 157); conditions: S. cerevisiae mec2-1 strain, hits give high values
In short: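 Cells of the genetically defined mec2-1 yeast strain are incubated with test compound. Inhibition of growth is calculated against vehicle-treated controls.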

[3] = NCI Yeast Anticancer Drug Screen. Data for the sgs1 mgt1 strain (AID 161);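 further: 0% = growth of cultures given vehicle only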; conditions: S. cerevisiae sgs1 mgt1 strain, hits give high values
In short: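 Test agents were incubated with a DNA-repair-mutant yeast strain. Growth was then read and compared against vehicle-treated controls.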

[4] = NCI Yeast Anticancer Drug Screen. Data for the cln2 rad14 strain (AID 165);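 further: 0% = growth equal to vehicle treated cultures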; conditions: S. cerevisiae cln2 rad14 strain, hits give high values
In short: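 The screen exposed genetically defined yeast (cln2 rad14) to test compounds and scored growth inhibition relative to vehicle-treated controls.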

[5] = NCI Yeast Anticancer Drug Screen. Data for the bub3 strain (AID 167); conditions: S. cerevisiae bub3 mutant strain, hits give high values
In short: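 Part of a panel of yeast mutants defective in DNA damage repair or cell cycle regulation. Each strain is grown with compound, and inhibition is calculated relative to solvent-treated cultures.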

[6] = NCI Yeast Anticancer Drug Screen. Data for the mlh1 rad18 strain (AID 175); conditions: S. cerevisiae mlh1 rad18 strain growth inhibition, hits give high values
In short: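 Compound-treated yeast growth, normalised to vehicle controls. Strain bears defined DNA repair mutations.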

[7] = at 5.0 µM (retest, dose inferred, filed as 0.5)
[8] = at 50.0 µM (retest, dose inferred, filed as 5.0)

SMILES	growth inhibition [1, 7]	growth inhibition [1, 8]	growth inhibition ([1]; at 50.0 µM)	growth inhibition [2, 7]	growth inhibition [2, 8]	growth inhibition ([2]; at 50.0 µM)	growth inhibition [3, 7]	growth inhibition [3, 8]	growth inhibition ([3]; at 50.0 µM)	growth inhibition [4, 7]	growth inhibition [4, 8]	growth inhibition ([4]; at 50.0 µM)	growth inhibition [5, 7]	growth inhibition [5, 8]	growth inhibition ([5]; at 50.0 µM)	growth inhibition [6, 7]	growth inhibition [6, 8]	growth inhibition ([6]; at 50.0 µM)
O=C1C=CC(=O)N1c1ccc2c(c1)Cc1cc(Cl)ccc1-2	-48%	92% (active)	13.6%	8%	96% (active)	78.3% (active)	-5%	93% (active)	79.2% (active)	-3%	27%	-72%	11%	82% (active)	72.3% (active)	26%	97% (active)	68.9%
O=C1OC(C2OC(=O)C(=O)C2C(=O)c2ccc([N+](=O)[O-])cc2)C(C(=O)c2ccc([N+](=O)[O-])cc2)C1=O (configuration not stated)	5%	57%	91.6% (active)	14%	44%	59.1%	10%	86% (active)	91.5% (active)	11%	22%	64.2%	5%	39%	56.6%	6%	53%	96.5% (active)
CSC(=S)N/N=C\C(C)=N/N=C(N)N	14%	92% (active)	94% (active)	16%	93% (active)	74.5% (active)	53%	92% (active)	85.4% (active)	-14%	89% (active)	18.9%	-4%	92% (active)	86.4% (active)	30%	90% (active)	93.7% (active)
COC(=O)C1c2cc(C)ccc2-c2ccc(C)cc21	31%	2%	13.6%	3%	-17%	13.3%	0%	23%	2.95%	-14%	8%	30.2%	-10%	18%	6.75%	4%	26%	49.5%
CCOC(=O)C(=N\Nc1ccccc1C)/C(C)=N\NC(N)=S	-9%	37%	73.5% (active)	7%	55%	48.5%	15%	71% (active)	75.2% (active)	-13%	20%	81.1% (active)	5%	30%	73.6% (active)	18%	68%	80.3% (active)
O=C(O)c1ccc2c(c1)CCCC2	-154%	-116%	16.2%	-55%	-53%	6.3%	-66%	-58%	9.5%	-60%	-61%	52%	-75%	-70%	-12.9%	-143%	-101%	21.4%
O=C(CNc1ccc([N+](=O)[O-])cc1)Nn1c(-c2ccccc2)nc2ccccc2c1=O	18%	23%	82.1% (active)	3%	26%	70.5% (active)	6%	25%	72.7% (active)	11%	19%	38.8%	4%	54%	91.8% (active)	2%	28%	85.4% (active)
Brc1ccc(N2COc3ccc4ccccc4c3C2)cc1	9%	-23%	19.2%	19%	-1%	35.5%	16%	-4%	62.4%	-17%	-3%	0.95%	9%	-3%	77.9% (active)	16%	2%	46.4%
CN(C)CCNC(=O)C(c1ccccc1)c1ccccc1	31%	13%	63.1%	2%	-4%	94.7% (active)	6%	-25%	12.8%	-1%	-3%	96.2% (active)	-1%	-11%	98% (active)	30%	11%	98.5% (active)
O=C(Oc1ccccc1)c1ccc2ccccc2c1O	-4%	-38%	15.8%	-5%	-35%	6.05%	-5%	-14%	2.7%	-2%	-59%	-47.1%	36%	52%	77.7% (active)	-4%	-27%	4.1%
Cc1cc2nc(-c3ccccc3[N+](=O)[O-])[nH]c2cc1C	-3%	20%	21.6%	-7%	7%	-0.15%	-6%	61%	41.1%	-3%	-1%	-73.7%	6%	55%	16.3%	2%	56%	3.2%
CCOC(=O)C1=C(c2ccccc2)OC(N)=C(C#N)C1c1ccc(C)cc1 (configuration not stated)	4%	25%	77.1% (active)	0%	66%	89.5% (active)	10%	64%	92.5% (active)	-4%	29%	89% (active)	1%	50%	80.1% (active)	-2%	65%	85.9% (active)
OC(Cn1cncn1)(Cn1cncn1)c1ccc(Cl)cc1Cl	66%	65%	62.6%	62%	59%	54.5%	38%	65%	63.2%	71% (active)	77% (active)	60.8%	65%	74% (active)	56.7%	75% (active)	81% (active)	48.2%
Cc1nn(C(=O)c2ccccc2O)c2c1C(c1ccc3ccccc3c1O)SC(N)=N2 (configuration not stated)	8%	97% (active)	97.1% (active)	0%	95% (active)	92.5% (active)	-4%	96% (active)	96.8% (active)	-9%	59%	92.1% (active)	-13%	97% (active)	97.8% (active)	9%	98% (active)	97.7% (active)
Cc1ccc(NC2=CC(=O)C(NO)c3ccccc32)cc1 (configuration not stated)	14%	66%	38.6%	19%	66%	20.6%	16%	68%	35.6%	10%	40%	44.5%	21%	83% (active)	21.9%	13%	79% (active)	60.5%
O=C(Nc1nc2c(ncn2C2CC(OC(=O)c3ccccc3)C(COC(=O)c3ccccc3)O2)c(=O)[nH]1)c1ccccc1 (configuration not stated)	3%	5%	55.5%	8%	12%	38.5%	-16%	33%	69.6%	6%	18%	66.4%	7%	10%	57.6%	9%	12%	60%
CC(=C/c1ccccc1)/C=C1/NC(=S)N(/C=C2\C(=O)Oc3ccccc3C2=O)C1=O	-13%	28%	98.1% (active)	-8%	41%	98.7% (active)	-16%	28%	89.1% (active)	-28%	34%	98.5% (active)	-24%	11%	98.5% (active)	-7%	12%	98.5% (active)
NC(=O)C(CCc1cccc2ccccc12)c1ccccc1 (configuration not stated)	6%	14%	98.8% (active)	-10%	-6%	94.5% (active)	-6%	24%	36.3%	-5%	-3%	62.5%	-2%	12%	95.8% (active)	-8%	14%	98.4% (active)
COc1ccc(C(c2c(O)c3ccccc3oc2=O)N2CCOCC2)cc1 (configuration not stated)	-30%	-14%	-8.2%	-10%	-6%	-3.1%	-13%	-29%	-34.9%	-19%	-17%	76.5% (active)	-14%	22%	-14%	-34%	-30%	-12%
